Source: PubChem BioAssay
Rows were chosen to be rich in hits. Some 7% of all compounds tested hit in one or more screens of this group.
PI5P4Ka inh = qHTS for Inhibitors of phosphatidylinositol 5-phosphate 4-kinase (PI5P4K) | Phosphatidylinositol 5-phosphate 4-kinase type-2 alpha (Homo sapiens), P48426 | PI5P4Kalpha enzyme, ADP-Glo luminescence, 60 min; hits give low values | max response, % | 1.2% of 330,000 active | AID 652105, 2013; active means max response of -50% or lower; inconclusive means between -30% and -50%; inactive means -30% or higher; further: value at the top dose of about 77 µM
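ADP-Glo luminescence end-point after a 60 min room-temperature kinase reaction. PI5P4Kalpha and substrate in HEPES pH 7.4 buffer with EGTA, 0.1% CHAPS and 5% DMSO; ATP at 5 microM final.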
JMJD2A Tudor = qHTS Assay for Inhibitors of JMJD2A-Tudor Domain; Potency, µM (top dose mostly 114 µM), most hits filed as inhibitors; AlphaScreen JMJD2A-Tudor / H3K4me3 peptide binding; AID 504339, 2011; Lysine-specific demethylase 4A (Homo sapiens), O75164; 4.4% of 390,000 active; further: nearly all actives have a fitted effect of over 50% in size
GCN5L2 inh = qHTS Assay for Inhibitors of GCN5L2; Histone acetyltransferase KAT2A (Homo sapiens), Q92830; GCN5L2 HAT assay, ThioGlo1 CoA-SH fluorescence; Potency, µM (highest dose often 58.9 µM), usual class: inhibitors; 0.21% of 390,000 active; AID 504327, 2011
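Free CoA generated was detected with ThioGlo1 (50uM) fluorescence at Ex340nm/Em540nm, read immediately and after 20 min at room temperature. Enzyme, 20 nM in HEPES pH 7.5 buffer, saw compounds 15 min before adding 75uM H3(1-25) peptide and 70uM acetyl-CoA.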
HP1b binding inh = HTS for Inhibitors of HP1-beta Chromodomain Interactions with Methylated Histone Tails; AlphaScreen HP1-beta / biotin-H3K9me3 peptide binding; Potency, µM (highest dose often 114 µM), hits mostly inhibitors; 0.56% of 390,000 active; further: nearly all actives have a fitted effect of over 70% in size
Target sequence (P83916 whole entry, looked up): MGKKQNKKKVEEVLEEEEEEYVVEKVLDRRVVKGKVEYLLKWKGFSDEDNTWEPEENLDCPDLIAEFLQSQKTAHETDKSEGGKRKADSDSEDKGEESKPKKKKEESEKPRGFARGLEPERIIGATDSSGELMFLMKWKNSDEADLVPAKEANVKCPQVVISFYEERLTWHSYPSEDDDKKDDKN
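AlphaScreen: HP1-beta (50 nM) preformed 30 min with biotin-H3(1-18)K9me3 peptide (50 nM) in PBS pH 7.4, 0.01% Tween-20. Compound added for 30 min at RT, then streptavidin donor/nickel chelate acceptor beads (10 ug/mL) for 30 min.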
BAZ2B inh = qHTS Assay for Inhibitors of BAZ2B. Bromodomain adjacent to zinc finger domain protein 2B (Homo sapiens), Q9UIF8. AlphaScreen BAZ2B-H3K14Ac peptide displacement. Potency, µM (titrated, usually from 114 µM), hits mostly inhibitors. 4.4% of 360,000 active; further: nearly all actives have a fitted effect of over 60% in size
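Protein-peptide AlphaScreen: BAZ2B 50 nM, b-H3K14Ac 50 nM, 1x PBS pH 7.4 + 0.01% Tween-20. Preincubation 30 min RT; cpd 30 min RT (top 110 uM); beads 20 min RT, light-protected.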
PLK1 PBD block = qHTS for Inhibitors of PLK1-PDB (polo-like kinase 1 - polo-box domain): Primary Screen; Serine/threonine-protein kinase PLK1 (Homo sapiens), P53350; Plk1 PBD binding of FITC phosphopeptide, fluorescence polarization; Potency, µM, usual class: inhibitors; 2.8% of 360,000 active; AID 720504, 2013; further: series mostly up to about 57 µM; nearly all actives have a fitted effect of over 65% in size
Target sequence (P53350 whole entry, looked up, the tested form may be a part): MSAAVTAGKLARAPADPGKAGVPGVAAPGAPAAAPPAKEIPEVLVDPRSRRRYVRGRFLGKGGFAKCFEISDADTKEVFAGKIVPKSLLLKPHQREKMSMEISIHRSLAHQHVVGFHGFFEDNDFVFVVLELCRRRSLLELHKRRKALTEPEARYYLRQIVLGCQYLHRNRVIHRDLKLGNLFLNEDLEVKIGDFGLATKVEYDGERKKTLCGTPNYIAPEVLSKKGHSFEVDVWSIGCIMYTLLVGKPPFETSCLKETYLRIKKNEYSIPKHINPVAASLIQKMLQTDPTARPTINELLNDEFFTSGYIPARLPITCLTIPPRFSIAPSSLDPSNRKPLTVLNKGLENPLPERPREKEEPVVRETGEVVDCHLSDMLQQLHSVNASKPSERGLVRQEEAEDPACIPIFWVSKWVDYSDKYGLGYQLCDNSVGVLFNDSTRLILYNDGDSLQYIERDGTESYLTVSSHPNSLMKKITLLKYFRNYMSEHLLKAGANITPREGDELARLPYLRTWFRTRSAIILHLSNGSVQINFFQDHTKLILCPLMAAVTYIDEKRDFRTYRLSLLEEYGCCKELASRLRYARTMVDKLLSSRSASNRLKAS
Each line names hits and unclear results; the compound was inactive in the other large screens. Unless noted, the call rests on the fitted dose curve; in most records, active means well fitted curve in the direction sought with a large enough effect; inconclusive means small, poorly fitted or top-dose-only effect, or another doubt; inactive means no such curve, though single readings can be large; an effect the other way counts as inactive or inconclusive.

COc1ccc(C=NN=C2c3ccccc3-c3ccccc32)cc1OC	JMJD2A Tudor 12.6µM, HP1b binding inh inconclusive (no result: GCN5L2 inh, BAZ2B inh)
O=C(NNC(=O)c1sccc1-n1cccc1)c1ccc(F)cc1	BAZ2B inh inconclusive
Cc1cc(C(F)(F)F)n2[nH]c(=O)c(N=Nc3ccccc3)c2n1	JMJD2A Tudor 28.2µM
CN(Cc1ccc(O)cc1)C1CCCCC1	none (no result: PI5P4Ka inh)
Cc1ccc(C(=O)N2CCCC(N3CCN(c4ccccc4C)CC3)C2)c(=O)[nH]1 (configuration not stated)	JMJD2A Tudor 50µM, HP1b binding inh inconclusive
NS(=O)(=O)c1ccc(CCNCC(=O)NC2CC2)cc1	JMJD2A Tudor 4.5µM, HP1b binding inh inconclusive, BAZ2B inh inconclusive
COC(=O)C1=C(C)NC(=O)/C1=C\c1cccs1	none
Cc1ccnc(NC(c2cc(C)ccc2O)c2ccc3cccnc3c2O)c1 (configuration not stated)	JMJD2A Tudor 28.2µM, BAZ2B inh 22.4µM (no result: PI5P4Ka inh, PLK1 PBD block)
Cc1ncoc1C(=O)Nc1ncc([N+](=O)[O-])s1	PI5P4Ka inh inconclusive, JMJD2A Tudor 39.8µM, HP1b binding inh inconclusive, BAZ2B inh inconclusive, PLK1 PBD block inconclusive
COc1ccc(C2CC(c3ccccc3C)n3nc(N)nc3N2)cc1 (configuration not stated)	BAZ2B inh inconclusive, PLK1 PBD block inconclusive
CC(C)CNS(=O)(=O)c1ccc(CCC(=O)NC2CCCCC2)cc1	none (no result: GCN5L2 inh, BAZ2B inh)
Cn1c(=O)c(=O)n(C)c2cc(S(=O)(=O)N3CCCC3C(=O)Nc3cccc(F)c3)ccc21 (configuration not stated)	none (no result: PI5P4Ka inh, PLK1 PBD block)
CCN=C1S/C(=C\c2ccc(OC)c(OCC)c2)C(=O)N1CC	none (no result: PI5P4Ka inh, JMJD2A Tudor, HP1b binding inh, PLK1 PBD block)
CSc1ncccc1C(=O)OCC(=O)N(CC(C)C)c1c(N)n(Cc2ccccc2)c(=O)[nH]c1=O	none
Cc1ccc(S(=O)(=O)N2CCN(CC(=O)N/N=C/c3ccccc3OCC(=O)O)CC2)cc1	JMJD2A Tudor 39.8µM
CC(C)c1ccc(NCCC(=O)c2cccs2)cc1	JMJD2A Tudor inconclusive, BAZ2B inh inconclusive
CCn1c(=O)c(C(=O)NCCCO)c(O)c2ccccc21	JMJD2A Tudor 28µM (no result: BAZ2B inh)
CCOc1ccc(C(=O)N(Cc2nc(-c3cccc(C)c3)no2)C(C)C)cc1	none (no result: PI5P4Ka inh, PLK1 PBD block)
O=[N+]([O-])c1c(NCCCO)cc(SCc2ccco2)c2nonc12	BAZ2B inh inconclusive, PLK1 PBD block inconclusive
COc1ccc(N2CCN(CCCNC(=O)C(=O)c3c(C)[nH]c4ccccc34)CC2)cc1	JMJD2A Tudor 45µM, HP1b binding inh inconclusive, BAZ2B inh 28µM
N#CC(C#N)=C1C=CC=CN1/C(=C\c1ccccc1Cl)C(=O)c1ccccc1	JMJD2A Tudor 50.1µM, HP1b binding inh inconclusive, BAZ2B inh inconclusive, PLK1 PBD block 1.68µM
O=C(OCN1C(=O)c2ccccc2C1=O)c1cccnc1SC(F)F	none
CC1(C)C/C(=N\O)C(C(O)c2cccc([N+](=O)[O-])c2)C(C)(C)N1 (configuration not stated)	none
COc1ccc(OCC(=O)Nc2ccc3c(c2)n(C)c(=O)n3C)cc1	BAZ2B inh inconclusive
CCc1cc(=O)oc2cc(C)cc(OCC(=O)N[C@@H](CSCc3ccccc3)C(=O)O)c12	none
CCc1ccccc1Nc1nc2ccccc2n1C	none
COc1ccccc1NC(=O)CN1CCN(c2ccc(F)cc2)CC1	JMJD2A Tudor inconclusive, PLK1 PBD block 24µM (no result: GCN5L2 inh, BAZ2B inh)
C[C@@H]1CN([C@@H](C)CO)S(=O)(=O)c2ccc(Br)cc2O[C@@H]1CN(C)C(=O)c1ccncc1	none (no result: JMJD2A Tudor, GCN5L2 inh, HP1b binding inh, BAZ2B inh)
c1csc(C2Nc3cccc4cccc(c34)N2)c1	HP1b binding inh inconclusive, BAZ2B inh inconclusive, PLK1 PBD block 30µM
CCC(=O)NC(c1cccc([N+](=O)[O-])c1)c1c(O)ccc2ccccc12 (configuration not stated)	none
Cc1c(NC(=O)C(=O)/C=C(/O)c2ccccc2)c(=O)n(-c2ccccc2)n1C	JMJD2A Tudor 20µM, BAZ2B inh 50.1µM
C=CCC1(O)CC(c2ccco2)NC(c2ccco2)C1CCC (configuration not stated)	JMJD2A Tudor 4.47µM, HP1b binding inh inconclusive, BAZ2B inh 50.1µM (no result: PI5P4Ka inh)
CNc1nc2[nH]c(=O)c3c(c2s1)OC(N)=C(C#N)C3c1ccccc1 (configuration not stated)	PI5P4Ka inh inconclusive
CC1CCCCN1CCNC(=O)c1ccc(Cn2c(SCc3ccccc3)nc3cccnc32)cc1 (configuration not stated)	none (no result: PI5P4Ka inh, PLK1 PBD block)
CCCNC(=O)c1ccccc1SCc1c(C)noc1C	BAZ2B inh 79µM
CCCN(CCC)C(=O)CSc1nnc2cc(C)c3ccccc3n12	JMJD2A Tudor inconclusive (no result: PI5P4Ka inh, PLK1 PBD block)
Cc1nc2ccc(S(=O)(=O)N3CCN(S(=O)(=O)c4c(F)cccc4F)CC3)cc2s1	none (no result: PI5P4Ka inh, GCN5L2 inh, HP1b binding inh, BAZ2B inh, PLK1 PBD block)
COCC(C)NS(=O)(=O)c1ccccc1 (configuration not stated)	none
Cc1cccc(C(=O)Nc2cc3c(cc2N2CCCCC2)n(C)c(=O)n3C)c1	BAZ2B inh 50µM (no result: PI5P4Ka inh, PLK1 PBD block)
O=[N+]([O-])c1cccc(OCCCN2CCC(Cc3ccccc3)CC2)c1	JMJD2A Tudor 79µM (no result: GCN5L2 inh, BAZ2B inh)
C=CCn1c(SCc2nc3sc(C(=O)O)c(C)c3c(=O)[nH]2)nnc1-c1ccccc1	PI5P4Ka inh -66.7, JMJD2A Tudor 25.1µM, BAZ2B inh inconclusive
COc1ccc(/C(O)=C/C(=O)C(=O)NNC(=O)C(O)(c2ccccc2)c2ccccc2)cc1	PI5P4Ka inh inconclusive, JMJD2A Tudor 79.4µM
O=C(NC1CCS(=O)(=O)C1)Oc1ccccc1 (configuration not stated)	PLK1 PBD block 27µM
CC(C)(C)c1ccc(C(=S)N2CCN(c3ccccc3)CC2)cc1	HP1b binding inh inconclusive, PLK1 PBD block 24µM
COc1ccc(CN(C)C2CCN(C)CC2)cc1OC	JMJD2A Tudor 89.1µM, BAZ2B inh 56.2µM
CSc1ccccc1NC(=O)c1ccc([N+](=O)[O-])cc1	HP1b binding inh inconclusive, BAZ2B inh inconclusive, PLK1 PBD block 23.8µM
NS(=O)(=O)c1ccc(CCNC(=S)NC2CCCC2)cc1	HP1b binding inh inconclusive
CCOC(=O)C1CCN(C(=O)c2ccccc2NC(=O)c2nsc3ccccc23)CC1	none (no result: PI5P4Ka inh, PLK1 PBD block)
O=C(Cc1cccs1)NCCS(=O)(=O)N1CCN(c2cccc(Cl)c2)CC1	none
